In article PMC7862700, “An all-to-all approach to the identification of sequence-specific readers for epigenetic DNA modifications on cytosine”:

Legend:
Test in all cases: DAPPL (digital affinity profiling via proximity ligation, sequencing); 10 mM Tris-HCl pH 7.5, 50 mM NaCl, 1 mM DTT, 4% glycerol, room temperature, 30 min; GST-TFs on glutathione beads, 16-mer random dsDNA library, 0.1% formaldehyde crosslink after washing; high values mean tight binding
Conditions in all cases: protein: recombinant; tags: N-terminal GST; dsDNA, one strand shown
[1] = biological target: T1, FLI1 (Homo sapiens, UniProt Q01543 1-452)
T1 sequence: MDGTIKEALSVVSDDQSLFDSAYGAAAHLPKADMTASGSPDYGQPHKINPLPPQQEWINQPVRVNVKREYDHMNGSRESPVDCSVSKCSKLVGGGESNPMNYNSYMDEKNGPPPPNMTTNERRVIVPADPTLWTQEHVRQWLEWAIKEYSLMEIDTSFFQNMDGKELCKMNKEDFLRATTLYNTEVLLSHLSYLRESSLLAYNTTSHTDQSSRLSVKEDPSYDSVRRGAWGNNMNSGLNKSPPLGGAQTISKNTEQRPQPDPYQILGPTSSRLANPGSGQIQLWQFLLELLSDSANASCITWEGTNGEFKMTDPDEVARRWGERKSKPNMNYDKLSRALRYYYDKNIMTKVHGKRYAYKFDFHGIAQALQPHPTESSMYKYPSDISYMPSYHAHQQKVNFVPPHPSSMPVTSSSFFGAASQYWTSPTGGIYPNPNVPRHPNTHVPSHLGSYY
In short: (§1)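 The binding signal reported is, for every hexamer, its read frequency for a factor over its read frequency for the tag-only sample. Reads came from pools of yeast-expressed, GST-fused human transcription factors on glutathione beads, barcoded with DNA and mixed with that sample, which were incubated with 200 nmole of a random double-stranded 16-mer DNA library in Tris/NaCl/DTT/glycerol buffer at room temperature for 30 min. After washing, the pools were crosslinked with 0.1% formaldehyde, proximity-ligated with BsaI/T4 ligase for 1 h at 37 °C, PCR-amplified and sequenced on an Illumina NextSeq500.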

[2] = biological target: T2, ELK1 (Homo sapiens, UniProt P19419 1-428)
T2 sequence: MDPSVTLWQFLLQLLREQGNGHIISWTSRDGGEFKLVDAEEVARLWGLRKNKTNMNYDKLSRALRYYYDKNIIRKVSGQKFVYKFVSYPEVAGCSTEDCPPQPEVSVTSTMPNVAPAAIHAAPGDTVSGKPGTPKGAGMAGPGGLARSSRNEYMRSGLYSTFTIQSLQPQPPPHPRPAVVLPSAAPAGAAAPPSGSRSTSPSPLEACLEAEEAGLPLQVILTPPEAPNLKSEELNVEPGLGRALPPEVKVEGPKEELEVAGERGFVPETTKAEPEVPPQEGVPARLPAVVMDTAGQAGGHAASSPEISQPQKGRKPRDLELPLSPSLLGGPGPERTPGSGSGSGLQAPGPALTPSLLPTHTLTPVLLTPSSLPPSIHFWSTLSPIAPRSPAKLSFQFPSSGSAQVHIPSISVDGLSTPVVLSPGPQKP
In short: as §1

[3] = biological target: T3, GABPA (Homo sapiens, UniProt Q06546 1-454)
T3 sequence: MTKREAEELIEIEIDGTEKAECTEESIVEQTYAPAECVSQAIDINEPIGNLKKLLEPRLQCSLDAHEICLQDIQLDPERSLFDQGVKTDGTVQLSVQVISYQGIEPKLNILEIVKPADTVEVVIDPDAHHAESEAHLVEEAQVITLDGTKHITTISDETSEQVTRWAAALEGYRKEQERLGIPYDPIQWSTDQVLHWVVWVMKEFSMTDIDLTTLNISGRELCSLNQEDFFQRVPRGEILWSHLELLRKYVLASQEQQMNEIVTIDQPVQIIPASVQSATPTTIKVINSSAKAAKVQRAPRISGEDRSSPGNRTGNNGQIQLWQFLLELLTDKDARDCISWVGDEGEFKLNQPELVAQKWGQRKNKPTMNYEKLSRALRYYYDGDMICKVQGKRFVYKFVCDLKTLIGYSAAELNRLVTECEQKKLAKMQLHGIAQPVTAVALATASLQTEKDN
In short: as §1

[4] = biological target: T4, ERG (Homo sapiens, UniProt P11308 1-479)
T4 sequence: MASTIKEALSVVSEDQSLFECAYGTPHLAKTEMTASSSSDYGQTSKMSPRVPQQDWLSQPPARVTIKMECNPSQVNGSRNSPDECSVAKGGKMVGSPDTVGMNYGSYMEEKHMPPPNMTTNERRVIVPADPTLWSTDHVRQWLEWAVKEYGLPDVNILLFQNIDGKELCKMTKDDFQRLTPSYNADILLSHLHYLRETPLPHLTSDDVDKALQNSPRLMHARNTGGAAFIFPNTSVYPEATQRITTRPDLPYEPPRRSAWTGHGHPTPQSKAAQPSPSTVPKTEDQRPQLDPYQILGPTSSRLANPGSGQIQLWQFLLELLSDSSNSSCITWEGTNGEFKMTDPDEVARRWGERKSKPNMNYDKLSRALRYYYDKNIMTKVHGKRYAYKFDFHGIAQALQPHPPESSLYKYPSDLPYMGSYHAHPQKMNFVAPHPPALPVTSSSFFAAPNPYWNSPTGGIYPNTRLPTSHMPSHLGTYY
In short: as §1

[5] = biological target: ELF1 (Homo sapiens, UniProt P32519 1-619)
Chain of ELF1 (P32519 whole entry): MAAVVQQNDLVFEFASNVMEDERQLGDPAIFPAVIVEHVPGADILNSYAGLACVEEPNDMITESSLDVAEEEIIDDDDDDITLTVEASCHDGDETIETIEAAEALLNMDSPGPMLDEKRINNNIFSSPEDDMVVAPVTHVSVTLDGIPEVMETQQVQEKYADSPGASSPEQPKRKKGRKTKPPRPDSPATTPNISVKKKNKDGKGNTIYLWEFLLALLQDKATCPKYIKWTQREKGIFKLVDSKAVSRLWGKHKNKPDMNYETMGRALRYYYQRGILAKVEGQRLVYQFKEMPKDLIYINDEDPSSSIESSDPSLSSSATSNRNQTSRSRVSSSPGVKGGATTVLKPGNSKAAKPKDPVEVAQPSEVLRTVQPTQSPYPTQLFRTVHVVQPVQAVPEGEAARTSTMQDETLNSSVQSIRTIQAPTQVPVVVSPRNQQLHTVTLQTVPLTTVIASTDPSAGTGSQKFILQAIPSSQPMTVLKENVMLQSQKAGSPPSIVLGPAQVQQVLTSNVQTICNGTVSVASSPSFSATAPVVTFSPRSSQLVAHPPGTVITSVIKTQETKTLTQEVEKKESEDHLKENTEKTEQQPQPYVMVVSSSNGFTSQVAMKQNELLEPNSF
In short: as §1

[6] = biological target: T5, EHF (Homo sapiens, UniProt Q9NZC4 1-300)
T5 sequence: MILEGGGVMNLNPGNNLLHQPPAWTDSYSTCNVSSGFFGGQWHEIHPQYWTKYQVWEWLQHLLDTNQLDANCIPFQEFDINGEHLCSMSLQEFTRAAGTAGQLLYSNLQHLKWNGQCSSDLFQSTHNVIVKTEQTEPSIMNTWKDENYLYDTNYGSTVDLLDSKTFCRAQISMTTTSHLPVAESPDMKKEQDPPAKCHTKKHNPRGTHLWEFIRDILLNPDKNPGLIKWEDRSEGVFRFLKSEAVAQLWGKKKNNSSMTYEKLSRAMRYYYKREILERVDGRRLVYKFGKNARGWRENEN
In short: as §1

[7] = biological target: SPI1 (Homo sapiens, UniProt P17947 1-270)
In short: as §1

[8] = biological target: SPIB (Homo sapiens, UniProt Q01892 1-262)
Chain of SPIB (Q01892 whole entry): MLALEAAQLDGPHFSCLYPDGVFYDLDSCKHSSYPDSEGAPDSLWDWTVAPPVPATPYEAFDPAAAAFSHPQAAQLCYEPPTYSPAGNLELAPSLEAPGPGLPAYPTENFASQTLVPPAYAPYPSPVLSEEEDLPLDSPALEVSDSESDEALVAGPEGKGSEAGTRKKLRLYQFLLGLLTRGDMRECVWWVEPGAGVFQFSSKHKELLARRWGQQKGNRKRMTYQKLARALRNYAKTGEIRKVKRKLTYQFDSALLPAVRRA
In short: as §1

[9] = biological target: T6, ELK3 (Homo sapiens, UniProt P41970 1-407)
T6 sequence: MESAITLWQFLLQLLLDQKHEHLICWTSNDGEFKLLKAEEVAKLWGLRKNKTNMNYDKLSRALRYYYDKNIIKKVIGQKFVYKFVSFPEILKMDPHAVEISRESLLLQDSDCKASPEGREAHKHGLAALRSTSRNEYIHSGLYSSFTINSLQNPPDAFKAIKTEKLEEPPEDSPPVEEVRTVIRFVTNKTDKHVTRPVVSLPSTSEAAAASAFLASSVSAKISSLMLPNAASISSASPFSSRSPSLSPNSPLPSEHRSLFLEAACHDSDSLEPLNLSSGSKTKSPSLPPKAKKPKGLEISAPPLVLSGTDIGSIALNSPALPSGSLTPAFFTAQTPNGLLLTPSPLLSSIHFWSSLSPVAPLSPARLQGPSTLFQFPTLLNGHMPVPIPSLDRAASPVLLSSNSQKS
In short: as §1

Sequence | binding signal [1] | binding signal [2] | binding signal [3] | binding signal [4] | binding signal [5] | binding signal [6] | binding signal [7] | binding signal [8] | binding signal [9]
AATGTA | 1.19 fold enrichment (6-mer frequency, TF over GST control) | 1.09 fold enrichment (6-mer frequency, TF over GST control) | 1.1 fold enrichment (6-mer frequency, TF over GST control) | 1.17 fold enrichment (6-mer frequency, TF over GST control) | 1.16 fold enrichment (6-mer frequency, TF over GST control) | 1.22 fold enrichment (6-mer frequency, TF over GST control) | 1.12 fold enrichment (6-mer frequency, TF over GST control) | 1.2 fold enrichment (6-mer frequency, TF over GST control) | 1.17 fold enrichment (6-mer frequency, TF over GST control)
CACTAA | 1.09 fold enrichment (6-mer frequency, TF over GST control) | 1.21 fold enrichment (6-mer frequency, TF over GST control) | 1.11 fold enrichment (6-mer frequency, TF over GST control) | 1.1 fold enrichment (6-mer frequency, TF over GST control) | 1.18 fold enrichment (6-mer frequency, TF over GST control) | 1.21 fold enrichment (6-mer frequency, TF over GST control) | 1.19 fold enrichment (6-mer frequency, TF over GST control) | 1.18 fold enrichment (6-mer frequency, TF over GST control) | 1.18 fold enrichment (6-mer frequency, TF over GST control)
CCCGCT | 1.38 fold enrichment (6-mer frequency, TF over GST control) | 1.31 fold enrichment (6-mer frequency, TF over GST control) | 1.34 fold enrichment (6-mer frequency, TF over GST control) | 1.3 fold enrichment (6-mer frequency, TF over GST control) | 1.44 fold enrichment (6-mer frequency, TF over GST control) | 1.48 fold enrichment (6-mer frequency, TF over GST control) | 1.37 fold enrichment (6-mer frequency, TF over GST control) | 1.35 fold enrichment (6-mer frequency, TF over GST control) | 1.35 fold enrichment (6-mer frequency, TF over GST control)
ATCGCC | 1.28 fold enrichment (6-mer frequency, TF over GST control) | 1.36 fold enrichment (6-mer frequency, TF over GST control) | 1.27 fold enrichment (6-mer frequency, TF over GST control) | 1.29 fold enrichment (6-mer frequency, TF over GST control) | 1.23 fold enrichment (6-mer frequency, TF over GST control) | 1.37 fold enrichment (6-mer frequency, TF over GST control) | 1.22 fold enrichment (6-mer frequency, TF over GST control) | 1.29 fold enrichment (6-mer frequency, TF over GST control) | 1.27 fold enrichment (6-mer frequency, TF over GST control)
CTGTCT | 1.35 fold enrichment (6-mer frequency, TF over GST control) | 1.3 fold enrichment (6-mer frequency, TF over GST control) | 1.31 fold enrichment (6-mer frequency, TF over GST control) | 1.46 fold enrichment (6-mer frequency, TF over GST control) | 1.35 fold enrichment (6-mer frequency, TF over GST control) | 1.35 fold enrichment (6-mer frequency, TF over GST control) | 1.33 fold enrichment (6-mer frequency, TF over GST control) | 1.3 fold enrichment (6-mer frequency, TF over GST control) | 1.62 fold enrichment (6-mer frequency, TF over GST control)
TGAACT | 1.27 fold enrichment (6-mer frequency, TF over GST control) | 1.19 fold enrichment (6-mer frequency, TF over GST control) | 1.33 fold enrichment (6-mer frequency, TF over GST control) | 1.32 fold enrichment (6-mer frequency, TF over GST control) | 1.2 fold enrichment (6-mer frequency, TF over GST control) | 1.34 fold enrichment (6-mer frequency, TF over GST control) | 1.17 fold enrichment (6-mer frequency, TF over GST control) | 1.25 fold enrichment (6-mer frequency, TF over GST control) | 1.19 fold enrichment (6-mer frequency, TF over GST control)
TTACAA | 1.15 fold enrichment (6-mer frequency, TF over GST control) | 1.17 fold enrichment (6-mer frequency, TF over GST control) | 1.16 fold enrichment (6-mer frequency, TF over GST control) | 1.16 fold enrichment (6-mer frequency, TF over GST control) | 1.15 fold enrichment (6-mer frequency, TF over GST control) | 1.17 fold enrichment (6-mer frequency, TF over GST control) | 1.15 fold enrichment (6-mer frequency, TF over GST control) | 1.07 fold enrichment (6-mer frequency, TF over GST control) | 1.13 fold enrichment (6-mer frequency, TF over GST control)
TCGCCT | 1.32 fold enrichment (6-mer frequency, TF over GST control) | 1.36 fold enrichment (6-mer frequency, TF over GST control) | 1.2 fold enrichment (6-mer frequency, TF over GST control) | 1.31 fold enrichment (6-mer frequency, TF over GST control) | 1.21 fold enrichment (6-mer frequency, TF over GST control) | 1.34 fold enrichment (6-mer frequency, TF over GST control) | 1.16 fold enrichment (6-mer frequency, TF over GST control) | 1.23 fold enrichment (6-mer frequency, TF over GST control) | 1.15 fold enrichment (6-mer frequency, TF over GST control)
